The source made the active and inactive calls. Unless noted, calls come from the whole dose curve.
biological target: Thyrotropin-releasing hormone receptor (Homo sapiens) (UniProt P34981); assay: qHTS assay to identify small molecule antagonists of the thyrotropin-releasing hormone receptor (TRHR) signaling pathway (AID 1346877; active = well fitted inhibition curve with a large enough effect in the repeat runs, not every such curve was filed as active); conditions: TRHR-HEK293, TRH-induced calcium fluorescence, antagonist mode; series mostly up to 51.3 µM; activity, negative = inhibition: at the top concentration
Procedure, shortened: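 Screening used HEK293 cells engineered with TRHR, with a brief 5 min room-temperature compound exposure preceding addition of TRH to 1 nM. The read-out was kinetic calcium-dye fluorescence, concentration-response from 15 doses in triplicate.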
% is set by controls: 0 for no effect and ±100 for the full control effect.

Thyrotropin-releasing hormone receptor (Homo sapiens), sequence (P34981 whole entry, looked up): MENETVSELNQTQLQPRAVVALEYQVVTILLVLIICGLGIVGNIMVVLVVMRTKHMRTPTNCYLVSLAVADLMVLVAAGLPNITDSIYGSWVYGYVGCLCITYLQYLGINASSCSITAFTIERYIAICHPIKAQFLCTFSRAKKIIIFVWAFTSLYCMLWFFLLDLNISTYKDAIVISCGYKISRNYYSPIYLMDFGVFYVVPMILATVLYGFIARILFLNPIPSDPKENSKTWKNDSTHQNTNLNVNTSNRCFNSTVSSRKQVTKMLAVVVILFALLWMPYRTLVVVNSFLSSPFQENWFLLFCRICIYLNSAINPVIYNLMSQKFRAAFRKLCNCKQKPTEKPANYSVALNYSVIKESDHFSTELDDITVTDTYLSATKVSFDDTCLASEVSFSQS

Compound | activity, negative = inhibition
Cc1c(N)c(=O)n(-c2ccccc2)n1C | 7.21% [at 23.6 µM] (inactive)
Nc1ccn([C@@H]2O[C@H](CO)[C@@H](O)C2O)c(=O)n1 (stereo partly drawn) | 2.08% (inactive)
CC(C(=O)O)c1cccc(Oc2ccccc2)c1 (stereo not drawn) | -2.11% [at 23.6 µM] (inactive)
CCCCCCCCCCCCCCCCCCO | -3.67% [at 23.6 µM] (inactive)
CC12CCC(C(=O)C1=O)C2(C)C (stereo not drawn) | 0.535% (inactive)
Cc1ccc(C(=O)c2ccc(CC(=O)O)n2C)cc1 | -3.43% [at 23.6 µM] (inactive)
CCCCCCCCCCCCCCC(=O)O | 1.02% (inactive)
NCCCC(N)(C(=O)O)C(F)F (stereo not drawn) | -1.71% [at 23.6 µM] (inactive)
Cc1coc2ccccc2c1=O | -0.348% [at 23.6 µM] (inactive)
CC(C)COC(=O)c1ccc(N)cc1 | 0.227% [at 23.6 µM] (inactive)
CN1[C@@H]2CC[C@H]1CC(OC(=O)C(O)c1ccccc1)C2 (stereo partly drawn) | 3.43% [at 23.6 µM] (inactive)

biological target: Thyrotropin-releasing hormone receptor (Homo sapiens) (UniProt P34981); assay: qHTS assay to identify small molecule agonists of the thyrotropin-releasing hormone receptor (TRHR) signaling pathway (AID 1346891); conditions: TRHR-HEK293 calcium fluorescence, agonist mode; series mostly up to 57.6 µM; activation: at the top concentration
Procedure, shortened: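 Intracellular calcium rise, read as fluorescence every second for 3 min, served as the agonist signal in dye-loaded HEK293 cells expressing TRHR; each compound ran at 15 concentrations in triplicate.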

Compound | activation
CCCC(C)C(=O)OCC (stereo not drawn) | -0.054% (inactive)
C[C@H]1C[C@H]2[C@@H]3CCC4=CC(=O)C=C[C@]4(C)[C@H]3C(=O)C[C@]2(C)[C@@]1(O)C(=O)CO | -0.284% [at 26.5 µM] (inactive)
CC[N+](C)(CC)CCOC(=O)C1c2ccccc2Oc2ccccc21 | -0.0104% [at 26.5 µM] (inactive)
CO/N=C(\C(=O)N[C@@H]1C(=O)N2C(C(=O)O)=C(CSc3nc(=O)c(O)nn3C)CS[C@H]12)c1csc(N)n1 | 0.968% [at 26.5 µM] (inactive)
CC(=O)N[C@H]1[C@H]([C@H](O)[C@H](O)CO)OC(C(=O)O)=C[C@@H]1N=C(N)N | -0.233% [at 26.5 µM] (inactive)
CCOc1ccc2nc(S(N)(=O)=O)sc2c1 | 0.0747% [at 26.5 µM] (inactive)
O=S(=O)(O)c1cccc2c(S(=O)(=O)O)cccc12 | -0.271% (inactive)
CNCC(O)c1ccc(O)c(O)c1 (stereo not drawn) | 11.7% [at 26.5 µM] (inactive)
Nc1ccccn1 | -0.0258% (inactive)
O=C(O)CC(C(=O)O)S(=O)(=O)O (stereo not drawn) | -1.01% (inactive)
CC(=O)C1CCCCC1=O (stereo not drawn) | 0.0564% (inactive)
CO[C@@]1(NC(=O)C(C(=O)O)c2ccc(O)cc2)C(=O)N2C(C(=O)O)=C(CSc3nnnn3C)CO[C@@H]21 (stereo partly drawn) | -0.203% [at 26.5 µM] (inactive)
